Laboratory results taken from PubChem BioAssay.
Values without a mark were called inactive. Entries that show only a call come without a potency. For some of these results: Potency and affinity values are given separately. Active and inactive are the calls of the source. Unless noted, how the calls were made is not given here.

How the values were obtained:
[1] = antimalarial activity against Dd2 strain (AID 2302;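 active means growth inhibition above 50% at the single 2 µM test dose, taken to imply half-maximal potency below 2 µM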); details: P. falciparum Dd2 in RBCs, LDH growth readout, 72 h; at 2 µM; active compounds read high
[2] = human hepatoma cell viability loss – ATP luminescence, cytotoxicity control for P. falciparum antimalarial project, primary screen (AID 2303;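 active means inhibition above 50%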); details: HepG2 viability, 24-48 h, at 10 µM, active compounds read high
[3] = molecular target: L-lactate dehydrogenase (Plasmodium falciparum (isolate CDC / Honduras)) (UniProt Q27743); experiment: PfLDH activity inhibition – cell lysate, 3D7 strain, counter-screen for P. falciparum growth inhibition project (AID 2304); details: P. falciparum 3D7 crude extract, LDH APAD/NBT absorbance; at 2 µM; active compounds read high
[4] = inhibition of 3D7 malaria parasite growth – strain 3D7 (AID 2306); details: P. falciparum 3D7 erythrocytic growth, LDH absorbance, 72 h; at 2 µM; active compounds read high
[5] = molecular target: Calcium-dependent protein kinase 1 (Plasmodium falciparum (isolate 3D7)) (UniProt P62344); experiment: PfCDPK1 kinase inhibitors, biochemical, TCAMS library (AID 1159585; cut-off not given, nearly all actives have IC50 up to about 0.98 µM;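 further: inhibitors leave more ATP so luminescence rises with inhibition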); details: recombinant PfCDPK1, Kinase-Glo ATP depletion luminescence
[6] = molecular target: Plasmodium falciparum protein kinase 6 (PK6, PF3D7_1337100) (UniProt Q8IDW1); experiment: PfPK6 kinase inhibitors, biochemical, TCAMS library (AID 1159586); details: recombinant PfPK6, Kinase-Glo ATP depletion luminescence
[7] = molecular target: Protein kinase 7 (PK7), Plasmodium falciparum 3D7 (PF3D7_0213400) (UniProt Q7YTF7); experiment: inhibition of Plasmodium PK7 catalytic activity – biochemical, TCAMS antimalarial set, Kinase-Glo luminescence (AID 1159587); details: recombinant PfPK7, Kinase-Glo ATP depletion luminescence
[8] = molecular target: Calcium-dependent protein kinase 4 (Plasmodium falciparum (isolate 3D7)) (UniProt Q8IBS5); experiment: PfCDPK4 kinase inhibitors, biochemical, TCAMS library (AID 1159588; cut-off not given, nearly all actives have IC50 up to about 0.91 µM); details: recombinant PfCDPK4, Kinase-Glo ATP depletion luminescence
Sequence of Calcium-dependent protein kinase 4 (Plasmodium falciparum (isolate 3D7)) (Q8IBS5 whole entry, looked up): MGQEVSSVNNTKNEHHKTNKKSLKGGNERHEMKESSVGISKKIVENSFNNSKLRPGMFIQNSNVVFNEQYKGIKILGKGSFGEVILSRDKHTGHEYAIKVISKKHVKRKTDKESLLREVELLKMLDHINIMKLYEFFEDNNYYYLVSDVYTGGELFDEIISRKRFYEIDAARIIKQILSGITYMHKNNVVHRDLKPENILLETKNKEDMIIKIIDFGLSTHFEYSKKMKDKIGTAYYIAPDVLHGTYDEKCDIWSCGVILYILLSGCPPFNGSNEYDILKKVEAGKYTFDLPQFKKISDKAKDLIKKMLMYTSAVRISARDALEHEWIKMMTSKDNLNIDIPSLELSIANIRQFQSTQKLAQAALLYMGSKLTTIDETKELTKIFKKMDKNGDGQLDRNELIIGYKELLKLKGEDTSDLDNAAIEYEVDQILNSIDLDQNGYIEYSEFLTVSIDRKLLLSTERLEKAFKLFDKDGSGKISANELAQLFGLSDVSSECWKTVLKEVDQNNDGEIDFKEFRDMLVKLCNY

Sequence of Protein kinase 7 (PK7), Plasmodium falciparum 3D7 (PF3D7_0213400) (Q7YTF7 1-343): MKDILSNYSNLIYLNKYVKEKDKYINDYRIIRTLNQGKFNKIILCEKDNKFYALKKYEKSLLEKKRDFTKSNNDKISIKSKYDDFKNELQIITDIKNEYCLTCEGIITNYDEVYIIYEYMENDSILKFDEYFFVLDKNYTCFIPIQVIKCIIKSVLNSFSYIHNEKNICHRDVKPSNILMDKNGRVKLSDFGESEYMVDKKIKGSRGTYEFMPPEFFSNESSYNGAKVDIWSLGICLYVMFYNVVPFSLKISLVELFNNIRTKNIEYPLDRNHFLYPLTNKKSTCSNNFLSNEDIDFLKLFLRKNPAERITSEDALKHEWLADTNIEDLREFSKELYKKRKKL
Sequence of Calcium-dependent protein kinase 1 (Plasmodium falciparum (isolate 3D7)) (P62344 whole entry, looked up): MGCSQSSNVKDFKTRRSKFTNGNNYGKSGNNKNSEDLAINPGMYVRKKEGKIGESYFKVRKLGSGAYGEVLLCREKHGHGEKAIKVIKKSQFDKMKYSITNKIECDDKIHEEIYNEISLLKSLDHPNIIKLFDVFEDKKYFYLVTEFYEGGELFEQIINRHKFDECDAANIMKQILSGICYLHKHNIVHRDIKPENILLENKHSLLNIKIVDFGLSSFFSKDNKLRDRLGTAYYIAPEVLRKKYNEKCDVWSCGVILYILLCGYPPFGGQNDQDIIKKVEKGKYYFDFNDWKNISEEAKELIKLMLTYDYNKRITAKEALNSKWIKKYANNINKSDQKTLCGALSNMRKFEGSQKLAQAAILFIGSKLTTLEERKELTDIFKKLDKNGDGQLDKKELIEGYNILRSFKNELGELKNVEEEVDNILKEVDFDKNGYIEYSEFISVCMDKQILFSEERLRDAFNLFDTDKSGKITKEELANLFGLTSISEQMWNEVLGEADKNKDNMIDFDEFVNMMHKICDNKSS
Sequence of Plasmodium falciparum protein kinase 6 (PK6, PF3D7_1337100) (Q8IDW1 1-305): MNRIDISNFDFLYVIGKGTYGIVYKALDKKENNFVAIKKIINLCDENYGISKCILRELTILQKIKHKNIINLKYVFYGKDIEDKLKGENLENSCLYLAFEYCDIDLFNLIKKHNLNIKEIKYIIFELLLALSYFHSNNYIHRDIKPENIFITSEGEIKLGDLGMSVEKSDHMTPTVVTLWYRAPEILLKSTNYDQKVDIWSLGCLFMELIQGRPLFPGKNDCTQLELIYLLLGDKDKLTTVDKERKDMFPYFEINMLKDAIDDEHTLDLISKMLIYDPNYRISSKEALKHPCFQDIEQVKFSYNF
Sequence of L-lactate dehydrogenase (Plasmodium falciparum (isolate CDC / Honduras)) (Q27743 whole entry, looked up): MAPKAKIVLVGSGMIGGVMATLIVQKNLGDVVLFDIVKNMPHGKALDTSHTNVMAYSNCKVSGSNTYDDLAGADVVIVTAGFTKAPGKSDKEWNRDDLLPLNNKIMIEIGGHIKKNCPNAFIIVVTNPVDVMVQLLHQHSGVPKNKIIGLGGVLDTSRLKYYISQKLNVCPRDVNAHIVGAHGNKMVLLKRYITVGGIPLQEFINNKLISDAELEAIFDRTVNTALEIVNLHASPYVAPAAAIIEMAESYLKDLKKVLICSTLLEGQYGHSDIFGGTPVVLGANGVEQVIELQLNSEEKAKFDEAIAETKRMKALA

SMILES	growth inhibition [1]	inhibition [2]	inhibition [3] [%]	growth inhibition [4]	outcome [5]	outcome [6]	outcome [7]	outcome [8]
Cc1ccc(CCNCC(O)c2cccc(C(F)(F)F)c2)cc1 (stereo not given)	83% (active)	-3%	0	94% (active)	inactive	inactive	inactive	inactive
Cc1ccc(CNC(=O)[C@H](CC(C)C)Nc2cc(C)nc(NCC3CCCCC3)n2)cc1	44%	6%	-2	96% (active)	inactive	inactive	inactive	inactive
O=C(N[C@@H](Cc1ccccc1)[C@H](O)CNC1CCCCC1)c1cc(C2CCCC2)cc(N2CCCC2=O)c1	98% (active)	17%	0	100% (active)	inactive	inactive	inactive	inactive
COc1ccc(CN2CCCC(N3CC4(OC3=O)c3ccccc3-c3ccccc34)C2)c(O)c1 (stereo not given)	34%	14%	7	92% (active)	inactive	inactive	inactive	inactive
OC[C@H](Nc1nc(C(Oc2ccccc2)c2ccccc2)nc2[nH]ncc12)c1ccccc1 (stereo not given in full)	45%	0%	-4	98% (active)	inactive	inactive	inactive	inactive
CCn1c(Sc2ccc([N+](=O)[O-])c(C#N)c2)nnc1-c1ccc(Cl)cc1	7%	2%	-2	93% (active)	inactive	inactive	inactive	inactive
COc1cc(-n2c(CN3CCCC3)nc3cc(-c4ccc(Cl)cc4)sc3c2=O)ccc1OCCN1CCCC1	90% (active)	66% (active)	-5	94% (active)	inactive	inactive	inactive	inactive
COc1ccc2nccc([C@@H](O)CN3CCC(NC(=O)c4ccc5cc[nH]c5c4)CC3)c2c1	23%	21%	-6	91% (active)	inactive	inactive	inactive	inactive
CCCCCN1CCC(NS(=O)(=O)c2cccc(C(=O)Nc3ccc(C(F)(F)F)cc3)c2)C1 (stereo not given)	5%	45%	-3	95% (active)	inactive	inactive	inactive	inactive
CN1CCCN(Cc2ccc(-c3cccc(NC(=O)c4ccc(C#N)cc4)c3)cc2)CC1	26%	29%	-5	100% (active)	inactive	inactive	inactive	inactive
CON=Cc1ccn(-c2ccc(O)c3c2C[C@H]2C[C@H]4[C@H](N(C)C)C(=O)C(C(N)=O)=C(O)[C@@]4(O)C(=O)C2=C3O)c1	70% (active)	3%	-1	96% (active)	inactive	inactive	inactive	inactive
Cc1nc(-c2cccc3c(NC(=O)Nc4ccc5nccc(N6CCN(C)CC6)c5c4)cccc23)no1	84% (active)	-4%	-2	100% (active)	inactive	inactive	inactive	inactive
Oc1ccc(CCNc2nc(NCc3ccccc3-c3ccc(C(F)(F)F)cc3)nc(N3CCCNCC3)n2)cc1	2%	12%	0	95% (active)	inactive	inactive	inactive	inactive
COc1ccc(NC(=O)c2ccc(-c3cc(NC(=O)c4ccnc(N5CCCC5)c4)ccc3C)s2)cc1N1CCN(C)CC1	100% (active)	15%	6	100% (active)	inactive	inactive	inactive	inactive
CCC(C)C(COC(=O)c1cc(OC)c(OC)c(OC)c1)N(C)CCN(C)C(COC(=O)c1cc(OC)c(OC)c(OC)c1)C(C)CC (stereo not given)	45%	20%	3	84% (active)	inactive	inactive	inactive	inactive
C[C@@H](CNc1ccnc(Nc2ccc3[nH]c(=O)[nH]c3c2)n1)c1ccccc1	1%	42%	-3	100% (active)	inactive	inactive	inactive	inactive
Cc1ccc(O)cc1Nc1ccnc2ccc(-c3cccc(CN(C)C)c3)cc12	99% (active)	-3%	1	101% (active)	inactive	inactive	inactive	inactive
CCOC(=O)N1CCN(CCCCNc2c3ccc(Cl)cc3nc3ccc(OC)cc23)CC1	98% (active)	25%	-5	104% (active)	inactive	inactive	inactive	inactive
OC(CNCc1ccccc1OCc1ccccc1)c1cccc(I)c1 (stereo not given)	100% (active)	2%	-1	100% (active)	inactive	inactive	inactive	inactive
O=C1OC2(CN1CC1CCN(Cc3ccc(-n4ccnc4)cc3)C1)c1ccccc1-c1ccccc12 (stereo not given)	-5%	25%	-2	96% (active)	inactive	inactive	inactive	inactive
